Sa ugtP lethal: growth inhibition of ugtP-null S. aureus, primary screen, RN4220 ugtP deletion, OD600 | 16 h | growth inhibition, % (test concentration not listed) | hit rate 0.54% among 330,000 | AID 1259309, 2017; in the data active = growth inhibition above about 68%
Sa RN4220 lethal: growth inhibition of S. aureus RN4220, primary screen, OD600. hit rate 0.33% among 330,000. inhibition, % (concentration not given with the values). 16 h; in the data active = inhibition above about 85%
PfHsp40 yeast: rescue of yeast from PfHsp40 toxicity, primary screen, S. cerevisiae, ATP luminescence; S. cerevisiae expressing PfHsp40, growth rescue; hit rate 0.68% among 340,000; growth rescue, % at 12.5 µM; in the data active = growth rescue above about 28%, passing the limit was not always enough;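 note: yeast W303a lacking pdr1 and pdr3 grown in galactose medium; growth measured after three days at 30 °C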
PrPC TRFRET: inhibitors of human cell surface prion protein PrPC, primary screen, cell-based, TR-FRET | Major prion protein (Homo sapiens), P04156 | TR-FRET read-out | inhibition, % at 13.8 µM | hit rate 0.43% among 370,000 | AID 720596, 2013; in the data active = inhibition above about 24%
CCHF vOTU inh-1: CCHFV vOTU protease inhibitors, primary screen, biochemical, Pep-AMC substrate, fluorescence. Crimean-Congo hemorrhagic fever virus L polyprotein viral ovarian tumor (vOTU) protease …. inhibition, % at 11.5 µM. hit rate 0.55% among 370,000
PrP UTR inh: inhibition of PrP 5' UTR reporter expression. cell-based PrP 5' UTR mRNA reporter, plate reader. inhibition, % (concentration not given with the values). hit rate 0.35% among 340,000; in the data active = inhibition above about 52%
CCHF vOTU inh-2: CCHFV vOTU protease inhibitors, confirmation, biochemical, Pep-AMC substrate, fluorescence; shares compounds with CCHF vOTU inh-1; Recombinant CCHFV vOTU; inhibition, % at 11.5 µM; hit rate 17% among 1,900; AID 686976, 2013
Hits are given with their value; - = inactive; . = not tested or not shown. The list is not random: actives were taken first. Their share in the collection is about 2.1%. Cut-off read from the data, not from the text of the source, unless noted: active = inhibition above about 30%; inactive = the rest.

SMILES | Sa ugtP lethal | Sa RN4220 lethal | PfHsp40 yeast | PrPC TRFRET | CCHF vOTU inh-1 | PrP UTR inh | CCHF vOTU inh-2
CCCC(=O)NC1=C(Cl)C(=O)c2ccccc2C1=O | . | . | - | - | 92.7 | - | 82.6
Cn1nnnc1N=NC(=NNc1ccccc1)c1ccccc1 | - | - | . | . | . | . | .
COC(=O)C1=C(c2c(C)noc2C)CC2CCC1N2C(=O)NCCOc1ccccc1Cl (stereo not drawn) | - | - | . | . | . | . | .
Cc1ccc(S(=O)(=O)N2C(c3ccc(C(C)C)cc3)CC=C(C(=O)O)C2c2cccc(Cl)c2)cc1 (stereo not drawn) | - | - | . | . | . | . | .
CCOc1cc(Br)cc(C(c2c(C(=O)O)[nH]c3ccccc23)c2c(C(=O)O)[nH]c3ccccc23)c1O | - | - | - | - | 43 | - | -
COCCn1c(SCC(=O)Nc2ccccc2C(F)(F)F)nc2ccccc2c1=O | - | - | - | - | - | - | .
Cc1cc2nn(-c3cccc4ccccc34)nc2cc1N | - | - | - | - | - | - | .
O=S(=O)(c1cnccc1N1CCN(N=Cc2ccc(Cl)cc2)CC1)N1CCCCC1 | - | - | . | . | . | . | .
CCN1C(=O)[C@@H]2[C@H](C1=O)[C@@H]1C(=O)Nc3ccccc3C(=O)N1[C@@H]2c1ccc(OC)cc1 | . | . | - | - | 34 | - | -
CCn1c(O)c(C=Nc2ccc(N3CCOCC3)cc2)c(=O)n(CC)c1=S | - | - | - | - | - | - | .
O=C(O)c1ccc(NN=C/C=C/c2ccccc2)cc1 | - | - | . | . | . | . | .
NC(=O)C1=CC(c2coc3ccccc3c2=O)CC(OCc2ccc(CO)cc2)O1 (stereo not drawn) | - | - | . | . | . | . | .
Cc1ccc(NC2=CC(=O)C(=O)c3ccccc32)cc1 | - | - | - | - | 93 | - | 70
O=C(Oc1ccc2c(c1)OCO2)c1cc2c(s1)CCC2 | - | - | - | - | 46 | - | -
CCC(O)c1c(-c2ccccc2)nn(C)c1Cl (stereo not drawn) | - | - | - | - | 31 | - | -
CCOC(=O)CC1(C)Oc2ccccc2N1S(=O)(=O)c1ccc(C)cc1 (stereo not drawn) | . | . | . | - | 30 | . | -
Cc1cc(C)cc(Nc2nc3ccccc3c(=O)[nH]2)c1 | - | - | - | - | - | - | .
CC1CN(Cc2ccccc2)C(=S)N(c2ccccc2)C1=O (stereo not drawn) | - | - | - | - | 32 | - | -
C#CCNC(=O)C[C@H]1C[C@@]2(C(=O)OC)C(=C[C@H](C3CCCC3)O[C@@H]2C)N(CCCCCCCC)C1=O | . | . | . | - | 39.1 | . | -
COC(=O)c1ccccc1NC(=O)COC(=O)C1CCCCC1 | - | - | - | - | 32 | - | -
C(=N\Nc1ncnc2sc3c(c12)CCC3)/c1ccncc1 | . | . | - | - | 34 | - | -
Nc1c(Cl)c(Cl)nc(C(=O)NN=Cc2ccco2)c1Cl | - | - | . | . | . | . | .
Cc1noc(C)c1NC(=O)Nc1cccc2c1OC(CN(C)S(=O)(=O)c1c(C)noc1C)C(C)CN(C(C)CO)C2=O (stereo not drawn) | - | - | . | . | . | . | .
CC(C)n1c(SC2C(=O)CC(C)(C)CC2=O)nc2c1c(=O)n(C)c(=O)n2C | - | - | - | - | 30 | - | -
CCCC1C[C@@]1(CCC)C(NP(=O)(c1ccccc1)c1ccccc1)c1ccc(C(=O)OC)cc1 (stereo partly drawn) | - | - | . | . | . | . | .
SMILES | Sa ugtP lethal | Sa RN4220 lethal | PfHsp40 yeast | PrPC TRFRET | CCHF vOTU inh-1 | PrP UTR inh | CCHF vOTU inh-2
O=C(NC(=S)Nc1ccccc1N1CCCC1)c1cccs1 | - | - | - | - | 37 | - | 38
COc1ccc(Nc2ncnc3c2oc2ccccc23)cc1 | . | . | - | - | 33 | - | -
CCOC(=O)C1=C(CNC(C)(C)CC(C)(C)C)NC(=O)NC1c1cccc([N+](=O)[O-])c1 (stereo not drawn) | - | - | - | - | 31 | - | -
COc1cc(/C=N/Nc2ccc(S(N)(=O)=O)cc2)cc(OC)c1OC | . | . | - | - | 30 | - | -
CSCC(=O)NC1CCCc2c1cnn2-c1cc(F)cc(F)c1 (stereo not drawn) | - | - | - | - | 30 | - | -
O=C(O)c1ccc(Cl)c(S(=O)(=O)N(Cc2ccccc2)c2ccc(Cl)cc2)c1 | - | - | - | - | 31 | - | -
Cc1cc(C=NNC(=O)c2ccccc2F)c(C)n1-c1ccccc1 | - | - | . | . | . | . | .
O=C(NN=Cc1cccc([N+](=O)[O-])c1)c1cc(-c2cccnc2)nc2ccccc12 | - | - | - | - | - | - | .
Cc1cc2cc(CN(Cc3ccco3)C(=S)NCC3CCCO3)c(=O)[nH]c2cc1C (stereo not drawn) | - | - | - | - | 30.9 | - | -
CC1(C(=O)NCc2cccc(C(F)(F)F)c2)CCN1Cc1cc2ccccc2o1 (stereo not drawn) | . | . | . | - | - | . | .
COC(=O)[C@]12C[C@H](CC(=O)NCCC(C)C)C(=O)N(Cc3ccc(Cl)cc3Cl)C1=C[C@H](C(C)(C)C)O[C@@H]2C | . | . | . | - | 31 | . | -
Nc1ccc2nn(-c3cccc4ccccc34)nc2c1 | - | - | - | - | 60.4 | - | -
COC(=O)C1=CC(C(=O)OC)C2C3=C(C(=O)C2(C)C)C(C)n2c(=O)n(-c4ccccc4)c(=O)n2C3C1 (stereo not drawn) | - | - | . | . | . | . | .
CCCC(=O)C1=C(O)C(C(=O)OC)C(C)(C)CC1=Nc1ccc(N)cc1 (stereo not drawn) | - | - | - | - | - | - | .
O=C(COc1cccc2cccnc12)NN=C1SCC(=O)N1Cc1ccco1 | - | - | . | . | . | . | .
Cc1cccc(NC(=S)N/N=C/c2ccc([N+](=O)[O-])s2)c1 | . | . | 56 | - | 35 | - | -
COC(=O)[C@]12C[C@H](CC(=O)NCc3cccc(C(F)(F)F)c3)C(=O)N(Cc3ccccc3)C1=C[C@H](C(C)C)O[C@@H]2C1CC1 | . | . | . | - | 41 | . | -
CCOC(=O)c1ccc(NC(=O)c2nc(S(=O)(=O)Cc3ccccc3)ncc2Cl)cc1 | . | . | - | - | - | - | .
CCOC(=O)C1(Cc2ccccc2)CCCN(CCO)C1 (stereo not drawn) | - | - | - | - | - | - | .
CCN(CC)CC(=O)NC1CCCc2c1cnn2-c1cc(F)cc(F)c1 (stereo not drawn) | . | . | - | - | - | - | .
CC1C(=O)C(C)C(c2ccccc2)N(N=O)C1c1ccccc1 (stereo not drawn) | . | . | - | - | - | - | .
CC12CCC(C(=NO)C1=O)C2(C)C (stereo not drawn) | - | - | - | - | 35.6 | - | -
Cc1ccc2nsnc2c1NC(=S)NC(=O)c1ccco1 | - | - | - | - | 58.5 | - | -
CN(C(=S)Nc1cccnc1)c1ccc(O)cc1 | - | - | - | - | 49 | - | -

Assay outcomes: PubChem BioAssay, several laboratories
